Data taken from the supplement of paper PMC10127200.
Where a name gives a salt, the structure may show the parent alone.

Assays:
Assay in all cases: Euclidean distance of Cell Painting phenotypic profile (signed KS, 77 features) to DMSO centroid (dimensionless distance); 5 or 10 uM (library dependent); higher = stronger phenotypic change vs DMSO (phenoactivity)
Conditions in all cases: 48 h
786-O = system: 786-O
How it was run: (§1)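 At 10 or 5 uM, as set by the library, and 0.1% DMSO final, compounds were applied for 48 h to five cancer lines and one healthy fibroblast line. Stained cells were imaged confocally at 20X in 9 fields per well, and Harmony extracted 77 features scored as signed Kolmogorov-Smirnov statistics against vehicle wells on the same plate. Profiles underwent plate-position correction, correlation weighting and replicate averaging at the top dose. Phenoactivity is the Euclidean distance from each such profile to the median vehicle profile.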

A549 = system: A549
How it was run: as §1

DU145 = system: DU145
How it was run: as §1

FB = system: FB
How it was run: as §1

HEPG2 = system: HEPG2
How it was run: as §1

OVCAR4 = system: OVCAR4
How it was run: as §1

Structure (SMILES): NC(=O)c1cccnc1 [Nicotinamide (Vitamin B3)]
- Euclidean distance (786-O): 0.857
- Euclidean distance (A549): 0.597
- Euclidean distance (DU145): 2.86
- Euclidean distance (FB): 0.938
- Euclidean distance (HEPG2): 0.669
- Euclidean distance (OVCAR4): 1.28

Structure (SMILES): COc1ccc(-c2cc(=O)c3c(OC)c(OC)c(OC)c(OC)c3o2)cc1OC [Nobiletin]
- Euclidean distance (786-O): 0.695
- Euclidean distance (A549): 0.706
- Euclidean distance (DU145): 1
- Euclidean distance (FB): 0.95
- Euclidean distance (HEPG2): 1.47
- Euclidean distance (OVCAR4): 0.897

Structure (SMILES): Cc1cc(Nc2ccc(NC(=O)c3ccc(Nc4ccnc5ccccc45)cc3)cc2)nc(N)n1
- Euclidean distance (786-O): 1.66
- Euclidean distance (A549): 3.02
- Euclidean distance (DU145): 1.42
- Euclidean distance (FB): 5.18
- Euclidean distance (HEPG2): 0.532
- Euclidean distance (OVCAR4): 3.29

Structure (SMILES): CNC(=O)c1cnn(-c2nc(N)c3ncn([C@@H]4O[C@H](CO)[C@@H](O)[C@H]4O)c3n2)c1 [Regadenoson]
- Euclidean distance (786-O): 0.517
- Euclidean distance (A549): 0.628
- Euclidean distance (DU145): 0.867
- Euclidean distance (FB): 1.43
- Euclidean distance (HEPG2): 1.32
- Euclidean distance (OVCAR4): 0.995

Structure (SMILES): O=C1NCC2(CCN(CCc3ccccc3)CC2)O1 [Fenspiride HCl]
- Euclidean distance (786-O): 0.914
- Euclidean distance (A549): 1.2
- Euclidean distance (DU145): 1.2
- Euclidean distance (FB): 1.2
- Euclidean distance (HEPG2): 1.08
- Euclidean distance (OVCAR4): 1.26

Structure (SMILES): CC(C)(C)c1cc(C(C)(C)C)c(NC(=O)c2c[nH]c3ccccc3c2=O)cc1O [Ivacaftor (VX-770)]
- Euclidean distance (786-O): 2.11
- Euclidean distance (A549): 2.23
- Euclidean distance (DU145): 1.21
- Euclidean distance (FB): 0.989
- Euclidean distance (HEPG2): 1.96
- Euclidean distance (OVCAR4): 1.56

Structure (SMILES): COc1cc(N)c(Cl)cc1C(=O)NC1CCN(CCCOc2ccc(F)cc2)CC1OC (centres undefined) [Cisapride hydrate]
- Euclidean distance (786-O): 0.963
- Euclidean distance (A549): 1.16
- Euclidean distance (DU145): 0.853
- Euclidean distance (FB): 1.23
- Euclidean distance (HEPG2): 0.401
- Euclidean distance (OVCAR4): 1.05

Structure (SMILES): COc1cccc2c1C(=O)c1c(O)c3c(c(O)c1C2=O)C[C@@](O)(C(=O)CO)C[C@@H]3O[C@H]1C[C@H](N)[C@@H](O)[C@H](C)O1 [Epirubicin HCl]
- Euclidean distance (786-O): 3.54
- Euclidean distance (A549): 4.33
- Euclidean distance (DU145): 3.92
- Euclidean distance (FB): 5.12
- Euclidean distance (HEPG2): 4.78
- Euclidean distance (OVCAR4): 4.83

Structure (SMILES): CC(C)CCN1c2nc(Nc3cc(F)c(O)c(F)c3)ncc2N(C)C(=O)C1C (centres undefined)
- Euclidean distance (786-O): 1.38
- Euclidean distance (A549): 1.84
- Euclidean distance (DU145): 2.16
- Euclidean distance (FB): 1.49
- Euclidean distance (HEPG2): 0.771
- Euclidean distance (OVCAR4): 2.61

Structure (SMILES): CC1=C(/C=C/C(C)=C/C=C/C(C)=C/C(=O)Nc2ccc(O)cc2)C(C)(C)CCC1 [Fenretinide]
- Euclidean distance (786-O): 2.9
- Euclidean distance (A549): 2.87
- Euclidean distance (DU145): 1.92
- Euclidean distance (FB): 2.58
- Euclidean distance (HEPG2): 1.91
- Euclidean distance (OVCAR4): 2.4

Structure (SMILES): COc1c(C)cnc(Cn2cnc3c(Cl)nc(N)nc32)c1C
- Euclidean distance (786-O): 3.02
- Euclidean distance (A549): 3.08
- Euclidean distance (DU145): 3.08
- Euclidean distance (FB): 3.34
- Euclidean distance (HEPG2): 4.24
- Euclidean distance (OVCAR4): 3.08

Structure (SMILES): C[C@]12CCC3=C4CCC(=O)C=C4CC[C@H]3[C@@H]1CC[C@@]2(O)CC#N [Dienogest]
- Euclidean distance (786-O): 1.53
- Euclidean distance (A549): 0.862
- Euclidean distance (DU145): 1.61
- Euclidean distance (FB): 1.08
- Euclidean distance (HEPG2): 1.12
- Euclidean distance (OVCAR4): 1.39

Structure (SMILES): C#CCN(C)Cc1ccccc1 [Pargyline hydrochloride]
- Euclidean distance (786-O): 1.39
- Euclidean distance (A549): 0.874
- Euclidean distance (DU145): 1.18
- Euclidean distance (FB): 1.16
- Euclidean distance (HEPG2): 0.696
- Euclidean distance (OVCAR4): 1.43

Structure (SMILES): Cc1ccc(C(=O)c2ccc(CC(=O)O)n2C)cc1 [Tolmetin]
- Euclidean distance (786-O): 1.07
- Euclidean distance (A549): 0.65
- Euclidean distance (DU145): 0.844
- Euclidean distance (FB): 1.14
- Euclidean distance (HEPG2): 0.964
- Euclidean distance (OVCAR4): 0.922

Structure (SMILES): CC(C)(O)CNc1nc(Nc2ccnc(C(F)(F)F)c2)nc(-c2cccc(C(F)(F)F)n2)n1 [Enasidenib (AG-221)]
- Euclidean distance (786-O): 1.17
- Euclidean distance (A549): 0.727
- Euclidean distance (DU145): 1.69
- Euclidean distance (FB): 1.4
- Euclidean distance (HEPG2): 1.82
- Euclidean distance (OVCAR4): 1

Structure (SMILES): C[C@H]1[C@H](OC(=O)CCC(=O)O)O[C@@H]2O[C@@]3(C)CC[C@H]4[C@H](C)CC[C@@H]1[C@@]24OO3 [Artesunate]
- Euclidean distance (786-O): 1.44
- Euclidean distance (A549): 2.06
- Euclidean distance (DU145): 1.01
- Euclidean distance (FB): 1.66
- Euclidean distance (HEPG2): 1.03
- Euclidean distance (OVCAR4): 1.88

Structure (SMILES): N#Cc1ccnc(N2C(=O)CC[C@H]2C(=O)N(c2cncc(F)c2)[C@H](C(=O)NC2CC(F)(F)C2)c2ccccc2Cl)c1 [Ivosidenib (AG-120)]
- Euclidean distance (786-O): 0.973
- Euclidean distance (A549): 0.609
- Euclidean distance (DU145): 1.95
- Euclidean distance (FB): 1.1
- Euclidean distance (HEPG2): 0.986
- Euclidean distance (OVCAR4): 1.55

Structure (SMILES): O=C(Nc1cccc(Cl)c1)c1ccccn1
- Euclidean distance (786-O): 1.22
- Euclidean distance (A549): 0.467
- Euclidean distance (DU145): 0.841
- Euclidean distance (FB): 0.785
- Euclidean distance (HEPG2): 0.522
- Euclidean distance (OVCAR4): 0.899

Structure (SMILES): CC(C)CN(C[C@@H](O)[C@H](Cc1ccccc1)NC(=O)O[C@H]1CCOC1)S(=O)(=O)c1ccc(N)cc1 [Amprenavir]
- Euclidean distance (786-O): 1.35
- Euclidean distance (A549): 1.29
- Euclidean distance (DU145): 1.22
- Euclidean distance (FB): 1.22
- Euclidean distance (HEPG2): 1.26
- Euclidean distance (OVCAR4): 1.6
